Compounds without any hit were thinned out: in the full panel of roughly 79,000, 15% have a hit. Unmarked numbers belong to inactive results. Activity calls are given as the source filed them. No stated cut-off is given here; in the data, active means growth inhibition above about 70%; inactive means the rest.
How the values were obtained:
[1] = NCI Yeast Anticancer Drug Screen. Data for the rad50 strain (AID 155);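 further: 0% = growth of vehicle-only cultures of the same strain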; settings: S. cerevisiae rad50 strain growth inhibition, active compounds read high
In short: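 Yeast carrying a defined DNA repair defect were exposed to test compounds, and growth was compared with vehicle-treated controls to give percent inhibition.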

[2] = NCI Yeast Anticancer Drug Screen. Data for the mec2-1 strain (AID 157); settings: S. cerevisiae mec2-1 strain, active compounds read high
In short: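 Compounds were applied to mec2-1 yeast cells. Their growth was then compared with that of vehicle-treated cultures to give growth inhibition.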

[3] = NCI Yeast Anticancer Drug Screen. Data for the sgs1 mgt1 strain (AID 161);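 further: 0% = growth of cultures given vehicle only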; settings: S. cerevisiae sgs1 mgt1 strain, active compounds read high
In short: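 Yeast cells carrying a defined DNA-repair defect were exposed to test compounds. Growth inhibition was measured relative to vehicle-treated controls.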

[4] = NCI Yeast Anticancer Drug Screen. Data for the cln2 rad14 strain (AID 165);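 further: 0% = growth equal to vehicle treated cultures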; settings: S. cerevisiae cln2 rad14 strain, active compounds read high
In short: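 Strain: cln2 rad14 yeast, altered in cell cycle control and DNA damage repair. Read-out: growth inhibition vs vehicle.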

[5] = NCI Yeast Anticancer Drug Screen. Data for the bub3 strain (AID 167); settings: S. cerevisiae bub3 mutant strain, active compounds read high
In short: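 Compounds were applied to a genetically altered yeast strain carrying a cell-cycle control defect. Growth inhibition was scored against vehicle-treated controls.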

[6] = NCI Yeast Anticancer Drug Screen. Data for the mlh1 rad18 strain (AID 175); settings: S. cerevisiae mlh1 rad18 strain growth inhibition, active compounds read high
In short: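 A repair-deficient yeast strain is exposed to test compound, and growth is scored relative to vehicle-treated controls.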

[7] = at 5.0 µM (retest, dose inferred, filed as 0.5)
[8] = at 50.0 µM (retest, dose inferred, filed as 5.0)

SMILES	growth inhibition [1, 7] [%]	growth inhibition [1, 8]	growth inhibition ([1]; at 50.0 µM)	growth inhibition [2, 7] [%]	growth inhibition [2, 8]	growth inhibition ([2]; at 50.0 µM)	growth inhibition [3, 7] [%]	growth inhibition [3, 8]	growth inhibition ([3]; at 50.0 µM)	growth inhibition [4, 7] [%]	growth inhibition [4, 8]	growth inhibition ([4]; at 50.0 µM)	growth inhibition [5, 7] [%]	growth inhibition [5, 8]	growth inhibition ([5]; at 50.0 µM)	growth inhibition [6, 7] [%]	growth inhibition [6, 8]	growth inhibition ([6]; at 50.0 µM)
CCC12C=CCN3CCC4(c5cc(C(c6ccccn6)c6cc7ccccc7n6C)c(OC)cc5N(C)C4C(O)(C(=O)OC)C1OC(C)=O)C32 (configuration not stated)	4	0%	68.3%	46	0%	81.5% (active)	-1	2%	49.6%	-2	-5%	83.3% (active)	-2	-3%	65%	3	11%	94.7% (active)
N#CC1C(=O)NC(=O)C(C#N)C1c1c(Cl)cccc1Cl (configuration not stated)	5	72% (active)	96.2% (active)	1	55%	92.5% (active)	4	91% (active)	94% (active)	8	28%	48.1%	-7	74% (active)	91% (active)	1	93% (active)	94.7% (active)
CCOc1c(N=Nc2ccc(Cl)cc2)c(-c2ccccc2)nn1C(=S)S	4	91% (active)	95.3% (active)	2	89% (active)	95.6% (active)	8	92% (active)	92% (active)	5	92% (active)	91.5% (active)	0	94% (active)	92.8% (active)	2	91% (active)	94.4% (active)
CN(C)c1ccc2c(NCCCCCCNc3ccnc4cc(N(C)C)ccc34)ccnc2c1	10	95% (active)	84.5% (active)	7	97% (active)	91.2% (active)	16	98% (active)	53.4%	1	92% (active)	29.4%	-2	97% (active)	30.5%	14	95% (active)	-5.8%
Nc1ccc(S(=O)(=O)N2CCCc3ccccc32)cc1	5	20%	83.7% (active)	7	21%	56.9%	4	34%	84% (active)	2	23%	74.2% (active)	3	28%	82% (active)	7	40%	74.4% (active)
CC(C)(C)N1C(=O)C(Cl)(C#N)C1c1ccccc1 (configuration not stated)	7	25%	43.5%	-4	8%	26.6%	-3	27%	73.5% (active)	9	11%	19.9%	-1	0%	-6.3%	-11	26%	72.5% (active)
Nc1ccc2nc3ccccc3nc2c1	-11	95% (active)	97% (active)	-11	60%	81% (active)	-22	77% (active)	64.8%	-10	44%	74% (active)	-4	78% (active)	75.8% (active)	4	90% (active)	88.4% (active)
COC(=O)C(=O)C(/C=N/C(=S)NCCc1ccc(OC)c(OC)c1)=C(/O)c1ccc([N+](=O)[O-])cc1	3	15%	0.3%	-5	-3%	-7.95%	13	1%	19.4%	20	-11%	30.9%	6	-13%	15.4%	-3	8%	-9.7%
O=C(O)c1ccc(OCc2ccccc2)c(Cl)c1	16	36%	52.8%	22	44%	25.5%	11	38%	30.9%	-8	39%	54.2%	3	17%	38.2%	12	47%	59.1%

— PubChem BioAssay (NCI)
